# Experiments:
# Experiment in all cases: DAPPL (digital affinity profiling via proximity ligation, sequencing); 10 mM Tris-HCl pH 7.5, 50 mM NaCl, 1 mM DTT, 4% glycerol, room temperature, 30 min; GST-TFs on glutathione beads, 16-mer random dsDNA library, 0.1% formaldehyde crosslink after washing; high values mean tight binding
# FEV = molecular target: T1, FEV (Homo sapiens, UniProt Q99581 1-238); details: protein: recombinant; tags: N-terminal GST; dsDNA, one strand shown
# T1 sequence: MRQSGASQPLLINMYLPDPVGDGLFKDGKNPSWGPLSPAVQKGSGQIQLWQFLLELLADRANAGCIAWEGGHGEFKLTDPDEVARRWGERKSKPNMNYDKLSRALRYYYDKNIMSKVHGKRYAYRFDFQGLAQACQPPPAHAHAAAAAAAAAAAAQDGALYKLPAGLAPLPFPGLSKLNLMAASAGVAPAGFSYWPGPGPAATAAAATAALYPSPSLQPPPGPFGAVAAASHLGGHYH
# Outline: (§1)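 The binding signal reported is, for every hexamer, its read frequency for a factor over its read frequency for the tag-only sample. Reads came from pools of yeast-expressed, GST-fused human transcription factors on glutathione beads, barcoded with DNA and mixed with that sample, which were incubated with 200 nmole of a random double-stranded 16-mer DNA library in Tris/NaCl/DTT/glycerol buffer at room temperature for 30 min. After washing, the pools were crosslinked with 0.1% formaldehyde, proximity-ligated with BsaI/T4 ligase for 1 h at 37 °C, PCR-amplified and sequenced on an Illumina NextSeq500.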
# ETV5 = ETV5 (Homo sapiens, UniProt P41161 1-510); details: protein: recombinant; tags: N-terminal GST; dsDNA, one strand shown
# Outline: as §1
# HSF1 = HSF1 (Homo sapiens, UniProt Q00613 1-529); details: protein: recombinant; tags: N-terminal GST; chain copies: 3; dsDNA, one strand shown
# Outline: as §1
# SPIC = molecular target: T2, SPIC (Homo sapiens, UniProt Q8N5J4 1-248); details: protein: recombinant; tags: N-terminal GST; dsDNA, one strand shown
# T2 sequence: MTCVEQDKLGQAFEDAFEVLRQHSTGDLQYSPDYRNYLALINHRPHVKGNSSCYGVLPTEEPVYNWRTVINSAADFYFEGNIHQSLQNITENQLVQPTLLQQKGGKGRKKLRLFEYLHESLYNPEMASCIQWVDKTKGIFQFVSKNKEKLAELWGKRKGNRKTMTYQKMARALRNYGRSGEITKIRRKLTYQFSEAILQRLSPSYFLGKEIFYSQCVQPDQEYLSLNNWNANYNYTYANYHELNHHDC
# Outline: as §1
# ELF4 = ELF4 (Homo sapiens, UniProt Q99607 1-663); details: protein: recombinant; tags: N-terminal GST; dsDNA, one strand shown
# Outline: as §1
# ELK4 = molecular target: T3, ELK4 (Homo sapiens, UniProt P28324-2 1-405); details: protein: recombinant; tags: N-terminal GST; dsDNA, one strand shown
# T3 sequence: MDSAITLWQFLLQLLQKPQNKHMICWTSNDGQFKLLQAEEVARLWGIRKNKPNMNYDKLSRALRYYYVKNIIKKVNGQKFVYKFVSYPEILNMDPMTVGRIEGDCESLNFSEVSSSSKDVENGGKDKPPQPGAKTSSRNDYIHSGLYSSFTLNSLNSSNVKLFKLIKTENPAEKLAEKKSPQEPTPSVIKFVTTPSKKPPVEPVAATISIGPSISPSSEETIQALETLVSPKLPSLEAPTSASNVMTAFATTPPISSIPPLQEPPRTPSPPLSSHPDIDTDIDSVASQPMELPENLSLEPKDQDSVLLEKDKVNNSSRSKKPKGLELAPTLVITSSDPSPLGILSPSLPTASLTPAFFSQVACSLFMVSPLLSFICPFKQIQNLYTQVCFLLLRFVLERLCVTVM
# Outline: as §1
# ETV2 = molecular target: T4, ETV2 (Homo sapiens, UniProt O00321 1-342); details: protein: recombinant; tags: N-terminal GST; dsDNA, one strand shown
# T4 sequence: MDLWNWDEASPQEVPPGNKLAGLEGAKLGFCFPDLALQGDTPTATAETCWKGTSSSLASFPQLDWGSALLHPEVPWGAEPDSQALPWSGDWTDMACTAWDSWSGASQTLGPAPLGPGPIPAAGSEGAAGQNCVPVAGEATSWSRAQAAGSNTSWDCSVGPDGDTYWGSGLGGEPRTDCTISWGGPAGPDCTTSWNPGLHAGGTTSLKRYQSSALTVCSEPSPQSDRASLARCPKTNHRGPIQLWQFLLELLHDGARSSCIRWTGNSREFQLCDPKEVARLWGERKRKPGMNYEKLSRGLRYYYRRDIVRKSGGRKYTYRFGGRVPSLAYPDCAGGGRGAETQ
# Outline: as §1
# ELF3 = molecular target: T5, ELF3 (Homo sapiens, UniProt P78545 1-371); details: protein: recombinant; tags: N-terminal GST; dsDNA, one strand shown
# T5 sequence: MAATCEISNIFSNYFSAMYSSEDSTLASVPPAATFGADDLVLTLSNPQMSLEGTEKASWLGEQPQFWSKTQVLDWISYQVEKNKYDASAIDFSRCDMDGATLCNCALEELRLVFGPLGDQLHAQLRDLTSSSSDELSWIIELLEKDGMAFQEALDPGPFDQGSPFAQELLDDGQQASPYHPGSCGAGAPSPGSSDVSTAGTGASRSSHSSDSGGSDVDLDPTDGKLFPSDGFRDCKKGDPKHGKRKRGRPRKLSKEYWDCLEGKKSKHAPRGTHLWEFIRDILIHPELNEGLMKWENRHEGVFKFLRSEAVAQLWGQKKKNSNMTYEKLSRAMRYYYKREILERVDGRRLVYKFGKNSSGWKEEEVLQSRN
# Outline: as §1
# ETV1 = ETV1 (Homo sapiens, UniProt P50549 1-477); details: protein: recombinant; tags: N-terminal GST; dsDNA, one strand shown
# Outline: as §1
# ERF = molecular target: T6, ERF (Homo sapiens, UniProt P50548 1-548); details: protein: recombinant; tags: N-terminal GST; dsDNA, one strand shown
# T6 sequence: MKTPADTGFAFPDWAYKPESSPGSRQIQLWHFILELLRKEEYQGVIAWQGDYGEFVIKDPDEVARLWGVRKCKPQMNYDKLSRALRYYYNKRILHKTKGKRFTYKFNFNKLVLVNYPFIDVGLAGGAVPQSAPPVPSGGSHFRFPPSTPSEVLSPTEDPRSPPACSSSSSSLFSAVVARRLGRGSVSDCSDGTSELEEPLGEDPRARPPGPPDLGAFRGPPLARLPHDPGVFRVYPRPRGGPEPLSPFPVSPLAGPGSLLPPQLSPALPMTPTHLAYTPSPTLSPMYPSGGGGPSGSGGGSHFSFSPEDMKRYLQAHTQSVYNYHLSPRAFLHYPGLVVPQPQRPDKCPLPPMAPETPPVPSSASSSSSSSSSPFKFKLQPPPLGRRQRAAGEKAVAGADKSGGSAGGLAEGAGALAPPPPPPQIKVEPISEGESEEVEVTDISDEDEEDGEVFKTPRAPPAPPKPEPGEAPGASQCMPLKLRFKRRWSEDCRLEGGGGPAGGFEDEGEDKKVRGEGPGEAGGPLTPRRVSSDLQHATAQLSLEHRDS
# Outline: as §1
# ETV3L = molecular target: T7, ETV3L (Homo sapiens, UniProt Q6ZN32 1-361); details: protein: recombinant; tags: N-terminal GST; dsDNA, one strand shown
# T7 sequence: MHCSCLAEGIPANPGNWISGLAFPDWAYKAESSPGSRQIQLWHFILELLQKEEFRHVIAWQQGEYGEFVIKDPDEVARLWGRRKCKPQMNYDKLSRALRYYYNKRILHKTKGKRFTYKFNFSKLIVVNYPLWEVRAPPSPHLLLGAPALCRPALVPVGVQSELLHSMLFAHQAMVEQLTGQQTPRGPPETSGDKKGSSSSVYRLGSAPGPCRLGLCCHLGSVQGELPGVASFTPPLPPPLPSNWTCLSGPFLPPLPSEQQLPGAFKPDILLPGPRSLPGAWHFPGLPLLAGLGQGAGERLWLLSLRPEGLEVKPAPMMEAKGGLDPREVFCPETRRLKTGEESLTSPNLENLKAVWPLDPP
# Outline: as §1
# ETS2 = molecular target: T8, ETS2 (Homo sapiens, UniProt P15036 1-469); details: protein: recombinant; tags: N-terminal GST; dsDNA, one strand shown
# T8 sequence: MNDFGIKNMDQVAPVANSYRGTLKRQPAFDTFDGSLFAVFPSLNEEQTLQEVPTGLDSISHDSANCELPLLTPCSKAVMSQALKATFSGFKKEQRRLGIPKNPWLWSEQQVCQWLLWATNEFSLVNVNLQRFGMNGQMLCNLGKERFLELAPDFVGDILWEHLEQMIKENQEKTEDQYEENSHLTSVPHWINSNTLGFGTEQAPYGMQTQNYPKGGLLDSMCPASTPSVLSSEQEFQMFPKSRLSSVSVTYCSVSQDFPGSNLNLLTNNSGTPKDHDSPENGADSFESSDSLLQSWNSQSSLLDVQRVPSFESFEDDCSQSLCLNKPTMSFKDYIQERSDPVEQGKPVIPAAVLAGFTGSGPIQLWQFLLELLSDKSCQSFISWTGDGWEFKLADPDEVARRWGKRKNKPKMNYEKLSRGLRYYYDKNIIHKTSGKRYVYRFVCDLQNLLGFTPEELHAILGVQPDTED
# Outline: as §1
# SPDEF = molecular target: T9, SPDEF (Homo sapiens, UniProt O95238 1-335); details: protein: recombinant; tags: N-terminal GST; dsDNA, one strand shown
# T9 sequence: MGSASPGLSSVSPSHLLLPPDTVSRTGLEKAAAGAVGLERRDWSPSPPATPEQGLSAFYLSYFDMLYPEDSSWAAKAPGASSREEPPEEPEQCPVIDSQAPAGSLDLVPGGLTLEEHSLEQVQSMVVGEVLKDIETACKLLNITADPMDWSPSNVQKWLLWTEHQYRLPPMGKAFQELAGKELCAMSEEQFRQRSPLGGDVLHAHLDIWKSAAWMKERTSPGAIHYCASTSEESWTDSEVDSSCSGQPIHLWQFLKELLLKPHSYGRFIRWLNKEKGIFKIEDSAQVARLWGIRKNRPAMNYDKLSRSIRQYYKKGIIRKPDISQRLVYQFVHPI
# Outline: as §1
# ETV7 = molecular target: T10, ETV7 (Homo sapiens, UniProt Q9Y603 1-341); details: protein: recombinant; tags: N-terminal GST; dsDNA, one strand shown
# T10 sequence: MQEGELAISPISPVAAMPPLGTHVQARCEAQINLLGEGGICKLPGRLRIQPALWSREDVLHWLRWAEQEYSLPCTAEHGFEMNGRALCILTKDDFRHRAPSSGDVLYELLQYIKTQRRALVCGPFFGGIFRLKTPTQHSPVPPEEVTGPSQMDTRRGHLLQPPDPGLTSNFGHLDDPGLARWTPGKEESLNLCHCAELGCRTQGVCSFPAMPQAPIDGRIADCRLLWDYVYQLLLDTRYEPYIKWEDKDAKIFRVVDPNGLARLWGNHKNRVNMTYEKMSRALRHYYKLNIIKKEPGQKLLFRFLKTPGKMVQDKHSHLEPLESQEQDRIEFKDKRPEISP
# Outline: as §1
# ELF5 = molecular target: T11, ELF5 (Homo sapiens, UniProt Q9UKW6-2 1-255); details: protein: recombinant; tags: N-terminal GST; dsDNA, one strand shown
# T11 sequence: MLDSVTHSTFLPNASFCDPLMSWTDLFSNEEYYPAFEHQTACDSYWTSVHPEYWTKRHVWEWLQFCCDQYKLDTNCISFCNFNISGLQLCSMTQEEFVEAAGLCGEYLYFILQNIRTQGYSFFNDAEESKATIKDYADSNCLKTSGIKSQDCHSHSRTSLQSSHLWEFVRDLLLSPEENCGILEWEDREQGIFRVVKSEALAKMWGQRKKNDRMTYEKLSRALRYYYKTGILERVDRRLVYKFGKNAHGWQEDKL
# Outline: as §1
# ETV3 = molecular target: T12, ETV3 (Homo sapiens, UniProt P41162-2 1-143); details: protein: recombinant; tags: N-terminal GST; dsDNA, one strand shown
# T12 sequence: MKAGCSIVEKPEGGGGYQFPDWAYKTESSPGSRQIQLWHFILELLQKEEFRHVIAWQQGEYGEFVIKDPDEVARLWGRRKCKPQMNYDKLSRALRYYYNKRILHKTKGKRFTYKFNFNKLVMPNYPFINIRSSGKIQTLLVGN
# Outline: as §1
# ETV6 = ETV6 (Homo sapiens, UniProt P41212 1-452); details: protein: recombinant; tags: N-terminal GST; dsDNA, one strand shown
# Outline: as §1
# Sequence of ETV5 (P41161 whole entry): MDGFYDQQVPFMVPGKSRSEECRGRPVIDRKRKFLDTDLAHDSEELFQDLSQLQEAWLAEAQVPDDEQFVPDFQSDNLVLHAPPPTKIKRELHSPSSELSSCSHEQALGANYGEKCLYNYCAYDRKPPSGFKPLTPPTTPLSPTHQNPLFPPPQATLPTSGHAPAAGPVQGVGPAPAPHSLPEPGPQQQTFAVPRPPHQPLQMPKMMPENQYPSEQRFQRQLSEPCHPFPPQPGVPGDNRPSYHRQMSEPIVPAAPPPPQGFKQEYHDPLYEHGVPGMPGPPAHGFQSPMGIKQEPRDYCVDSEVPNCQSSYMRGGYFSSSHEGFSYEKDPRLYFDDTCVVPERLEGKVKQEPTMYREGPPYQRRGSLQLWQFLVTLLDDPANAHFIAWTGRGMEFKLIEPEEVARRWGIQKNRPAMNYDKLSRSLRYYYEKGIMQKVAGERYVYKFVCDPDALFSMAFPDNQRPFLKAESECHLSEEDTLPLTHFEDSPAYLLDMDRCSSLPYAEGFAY
# Sequence of ETV6 (P41212 whole entry): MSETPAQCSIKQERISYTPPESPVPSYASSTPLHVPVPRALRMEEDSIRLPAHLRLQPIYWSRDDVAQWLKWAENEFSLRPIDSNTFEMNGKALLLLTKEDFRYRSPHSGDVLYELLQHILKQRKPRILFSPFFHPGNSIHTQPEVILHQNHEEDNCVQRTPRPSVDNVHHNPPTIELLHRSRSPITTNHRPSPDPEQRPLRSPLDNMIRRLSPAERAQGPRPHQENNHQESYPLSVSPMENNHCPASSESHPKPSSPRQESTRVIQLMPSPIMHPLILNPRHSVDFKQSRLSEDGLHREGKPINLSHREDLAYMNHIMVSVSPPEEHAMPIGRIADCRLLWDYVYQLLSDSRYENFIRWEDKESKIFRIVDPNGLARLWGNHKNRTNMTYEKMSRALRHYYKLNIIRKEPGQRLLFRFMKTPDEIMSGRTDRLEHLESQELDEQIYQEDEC
# Sequence of HSF1 (Q00613 whole entry): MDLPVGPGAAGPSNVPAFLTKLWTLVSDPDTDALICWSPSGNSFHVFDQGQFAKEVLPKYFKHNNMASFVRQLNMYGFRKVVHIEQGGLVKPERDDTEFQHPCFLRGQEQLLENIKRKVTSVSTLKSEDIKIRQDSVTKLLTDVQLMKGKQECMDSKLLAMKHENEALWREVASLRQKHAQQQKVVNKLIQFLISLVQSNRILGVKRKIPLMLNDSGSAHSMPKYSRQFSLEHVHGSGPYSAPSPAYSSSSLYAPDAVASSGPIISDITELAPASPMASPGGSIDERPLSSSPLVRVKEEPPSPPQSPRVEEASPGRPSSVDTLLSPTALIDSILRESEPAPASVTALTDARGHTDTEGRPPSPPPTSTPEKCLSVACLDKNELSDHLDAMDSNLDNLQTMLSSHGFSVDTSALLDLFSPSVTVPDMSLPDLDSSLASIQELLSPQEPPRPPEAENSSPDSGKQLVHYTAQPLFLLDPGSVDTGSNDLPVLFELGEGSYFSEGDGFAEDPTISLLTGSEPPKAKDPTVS
# Sequence of ELF4 (Q99607 whole entry): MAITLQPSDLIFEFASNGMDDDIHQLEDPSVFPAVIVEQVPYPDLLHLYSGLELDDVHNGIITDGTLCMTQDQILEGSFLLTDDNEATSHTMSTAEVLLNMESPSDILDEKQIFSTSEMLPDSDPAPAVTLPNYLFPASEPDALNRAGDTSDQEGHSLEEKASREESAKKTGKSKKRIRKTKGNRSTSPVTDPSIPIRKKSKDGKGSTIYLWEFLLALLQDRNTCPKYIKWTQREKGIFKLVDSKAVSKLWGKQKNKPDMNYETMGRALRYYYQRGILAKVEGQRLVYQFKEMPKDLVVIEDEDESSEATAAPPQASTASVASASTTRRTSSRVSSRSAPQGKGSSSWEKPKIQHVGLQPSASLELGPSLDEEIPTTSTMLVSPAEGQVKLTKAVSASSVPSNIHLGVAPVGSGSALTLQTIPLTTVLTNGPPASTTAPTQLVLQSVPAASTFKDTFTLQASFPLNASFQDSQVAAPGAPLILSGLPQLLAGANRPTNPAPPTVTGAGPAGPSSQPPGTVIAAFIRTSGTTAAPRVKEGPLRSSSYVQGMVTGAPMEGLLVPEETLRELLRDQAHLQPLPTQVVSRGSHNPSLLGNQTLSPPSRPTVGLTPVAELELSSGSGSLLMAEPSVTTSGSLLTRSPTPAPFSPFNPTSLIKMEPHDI
# Sequence of ETV1 (P50549 whole entry): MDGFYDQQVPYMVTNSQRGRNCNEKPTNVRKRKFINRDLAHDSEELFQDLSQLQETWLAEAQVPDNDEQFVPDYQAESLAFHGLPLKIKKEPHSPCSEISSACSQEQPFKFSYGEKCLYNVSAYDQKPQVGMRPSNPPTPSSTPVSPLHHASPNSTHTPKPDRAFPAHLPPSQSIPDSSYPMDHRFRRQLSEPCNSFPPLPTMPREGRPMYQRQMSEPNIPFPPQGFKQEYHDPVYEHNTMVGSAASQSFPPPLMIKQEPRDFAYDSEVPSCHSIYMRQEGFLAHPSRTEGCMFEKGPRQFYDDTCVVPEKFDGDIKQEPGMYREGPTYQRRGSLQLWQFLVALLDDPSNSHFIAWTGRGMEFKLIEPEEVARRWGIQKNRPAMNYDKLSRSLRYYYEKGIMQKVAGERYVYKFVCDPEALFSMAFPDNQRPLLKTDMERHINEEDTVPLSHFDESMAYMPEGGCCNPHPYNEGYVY
sequence,measurement,setting,value
GAAATG,binding signal,FEV,"1.77 fold enrichment (6-mer frequency, TF over GST control)"
same,binding signal,ETV5,"1.7 fold enrichment (6-mer frequency, TF over GST control)"
same,binding signal,HSF1,"1.1 fold enrichment (6-mer frequency, TF over GST control)"
same,binding signal,SPIC,"1.56 fold enrichment (6-mer frequency, TF over GST control)"
same,binding signal,ELF4,"1.49 fold enrichment (6-mer frequency, TF over GST control)"
same,binding signal,ELK4,"1.65 fold enrichment (6-mer frequency, TF over GST control)"
same,binding signal,ETV2,"1.55 fold enrichment (6-mer frequency, TF over GST control)"
same,binding signal,ELF3,"1.78 fold enrichment (6-mer frequency, TF over GST control)"
same,binding signal,ETV1,"1.58 fold enrichment (6-mer frequency, TF over GST control)"
same,binding signal,ERF,"1.5 fold enrichment (6-mer frequency, TF over GST control)"
same,binding signal,ETV3L,"1.59 fold enrichment (6-mer frequency, TF over GST control)"
same,binding signal,ETS2,"1.63 fold enrichment (6-mer frequency, TF over GST control)"
same,binding signal,SPDEF,"1.45 fold enrichment (6-mer frequency, TF over GST control)"
same,binding signal,ETV7,"1.6 fold enrichment (6-mer frequency, TF over GST control)"
same,binding signal,ELF5,"1.87 fold enrichment (6-mer frequency, TF over GST control)"
same,binding signal,ETV3,"1.68 fold enrichment (6-mer frequency, TF over GST control)"
same,binding signal,ETV6,"1.75 fold enrichment (6-mer frequency, TF over GST control)"
